Screens: PubChem, National Center for Advancing Translational Sciences (NCATS)
Most compounds without a hit are left out; they make up all but 10% or so of the library.
Sfp PPTase inh – Sfp phosphopantetheinyl transferase inhibition. Biochemical Sfp PPTase activity, qHTS. Potency, µM, for inactives: largest response in the series, negative = inhibition, most hits filed as inhibitors. 310,000 compounds, 3.5% hits. Q9F4F7;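 further: the enzyme is Sfp with the accession as filed and its product quenches rhodamine fluorescence; potency means the concentration at half of the fitted maximal effect; 0% = enzyme reaction without inhibitor and -100% = no enzyme wells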
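Step 1, compound plus 15 nM Sfp-PPTase, 15 min, room temperature. Step 2, add rhodamine-CoA (5 uM) and BHQ-2-YbbR (12.5 uM). Step 3, read 525/598 nm fluorescence at 0 and 30 min.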
CCT modulator – changes cytosolic chaperonin activity; purified chaperonin ATPase assay, HTRF ADP detection, 30 min; activity change, % (test concentration not listed), hits read low; 360,000 compounds, 0.3% hits; in the data active means activity change below about -30%
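TRiC (40 or 20 nM final, by batch activity) in 30 mM Tris pH 7.4, 100 mM KCl, 5 mM MgCl2, 1 mM DTT was treated with compound at 76 uM single dose, then 10 uM ATP, 30 min at 37 °C. ADP was read by HTRF Transcreener.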
Mm-Cpn inhibitor – inhibitors of Methanococcus maripaludis chaperonin TRiC (MmCpn). purified Mm-Cpn ATPase, ADP Transcreener TR-FRET. Potency, µM (highest dose often 76.9 µM), for inactives: at the top dose activity, negative = inhibition, actives largely listed as inhibitors. 330,000 compounds, 0.031% hits; further: potency means the concentration at half of the fitted maximal effect; nearly all actives have a fitted effect of over 80% in size
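Purified archaeal Mm-CPN (25nM final) preincubated 10 min at 37degC with compound, then 10uM ATP for 30 min at 37degC; ADP measured by HTRF Transcreener TR-FRET; buffer 30 mM TRIS pH 7.4, 100mM KCl, 5mM MgCl2, 1mM DTT.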
VDR inhibitor – inhibitors of human vitamin D receptor | VDR-SRC2-3 peptide fluorescence polarization, 2 h | Potency, µM, for the others: max response, negative = inhibition, most hits filed as inhibitors | AID 504847 | 400,000 compounds, 0.93% hits; further: potency means the concentration at half of the fitted maximal effect
Target sequence (P11473 whole entry, looked up): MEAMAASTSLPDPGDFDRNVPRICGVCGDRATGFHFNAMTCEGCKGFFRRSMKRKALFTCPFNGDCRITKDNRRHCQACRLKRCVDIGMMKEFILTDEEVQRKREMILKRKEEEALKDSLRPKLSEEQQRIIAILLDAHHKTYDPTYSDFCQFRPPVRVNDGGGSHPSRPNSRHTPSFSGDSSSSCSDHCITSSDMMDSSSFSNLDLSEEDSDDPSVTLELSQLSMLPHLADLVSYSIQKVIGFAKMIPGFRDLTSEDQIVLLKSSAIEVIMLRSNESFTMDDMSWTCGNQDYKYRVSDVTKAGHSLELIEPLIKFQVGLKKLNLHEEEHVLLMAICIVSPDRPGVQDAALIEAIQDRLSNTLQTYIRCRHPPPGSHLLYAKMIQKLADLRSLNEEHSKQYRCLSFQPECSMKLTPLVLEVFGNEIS
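After 23 nl compound addition and a short centrifugation, plates sat for 2 hours at ambient temperature; polarization of fluorescence then indicated loss of VDR binding to peptide SRC2-3.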
PLK1 PBD block – inhibitors of human PLK1 polo-box domain binding; P53350; Plk1 PBD binding of FITC phosphopeptide, fluorescence polarization; Potency, µM, inactives show max response, negative = inhibition, most hits filed as inhibitors; 360,000 compounds, 2.8% hits; further: potency means the concentration at half of the fitted maximal effect; series mostly up to about 57 µM; nearly all actives have a fitted effect of over 65% in size
G9a block – inhibitors of human histone lysine methyltransferase G9a; Potency, µM (doses to about 102 µM), without a hit: at the highest dose activity, negative = inhibition, actives largely listed as inhibitors; G9a H3K9 monomethylation, AlphaScreen, 2 h; Q96KQ7; 350,000 compounds, 8.8% hits; AID 504332; further: potency means the concentration at half of the fitted maximal effect; nearly all actives have a fitted effect of over 75% in size
Target sequence (Q96KQ7 913-1193 limits assumed): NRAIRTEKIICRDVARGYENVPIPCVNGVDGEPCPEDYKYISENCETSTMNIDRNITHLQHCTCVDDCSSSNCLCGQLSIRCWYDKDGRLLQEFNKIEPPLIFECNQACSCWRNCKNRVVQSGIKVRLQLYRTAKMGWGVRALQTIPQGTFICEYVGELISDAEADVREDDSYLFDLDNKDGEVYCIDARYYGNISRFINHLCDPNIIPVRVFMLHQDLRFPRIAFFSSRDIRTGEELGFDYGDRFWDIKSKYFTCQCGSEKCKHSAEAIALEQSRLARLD
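Compounds were preincubated with 20 nM G9a for 15 min, after which biotinylated H3K9 peptide (500 nM) and SAM (20 uM) started a 2 h room-temperature reaction. Monomethylated product was quantified by antibody-based AlphaScreen chemiluminescence.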
* marks the source's active call; other numbers are inactive results; ? = inconclusive; nt = no result given; ! = repeats disagree; [ ] = another dose, or the depositor's remark. Unless noted, the call rests on the fitted dose curve; in most records, active means well fitted curve in the direction sought with a large enough effect; inconclusive means small, poorly fitted or top-dose-only effect, or another doubt; inactive means no such curve, though single readings can be large; an effect the other way counts as inactive or inconclusive. Unless noted, on the % scale 0 is the no-effect control and ±100 the full control effect.

SMILES	Sfp PPTase inh	CCT modulator	Mm-Cpn inhibitor	VDR inhibitor	PLK1 PBD block	G9a block
O=C1NC(=O)C(=Cc2ccc(-c3ccc(Cl)cc3)o2)C(=O)N1	20µM*	-2	-4%	?	0.67µM*	6.3µM*
CCC(=O)N1N=C(c2c(O)n(C)c(=O)n(C)c2=O)CC1c1ccccc1 (configuration not stated)	-15%	3	1%	-12%	-2%	25µM*
CN(CCc1ccccn1)Cc1ccc(Cl)cc1	?	-4	nt	-9%	-4%	10µM*
CCC(=NCCCN(CC)CC)c1c(O)n(C2CCCCC2)c(=O)[nH]c1=O	2%	1	0%	-6%	-7%	56µM*
[Cl][In]([Cl])[Cl]	45µM*	nt	nt	20%	nt	0%[59 µM]
COC(=O)C1=C(c2ccc(-c3ccccc3)c(F)c2)C[C@@H]2CC[C@H]1N2C(=O)N1CCCC1	nt	-33*	0%	?	-5%	-10%[2.33 µM]
CC1OC(=O)C(C(C)C)NC(=O)C(C(C)C)OC(=O)C(C(C)C)NC(=O)C(C)OC(=O)C(C(C)C)NC(=O)C(C(C)C)OC(=O)C(C(C)C)NC(=O)C(C)OC(=O)C(C(C)C)NC(=O)C(C(C)C)OC(=O)C(C(C)C)NC1=O (configuration not stated)	27%	nt	nt	6%	nt	17%[59 µM]
CCCCCCn1c(O)c(C=NCCN2CCOCC2)c(=O)[nH]c1=O	18%	-15	-1%	-4%	-10%	-16%
Oc1ccc2c3c1O[C@H]1[C@@H](O)CC[C@]4(O)[C@H](C2)N(CC2CCC2)CC[C@@]314	18%	nt	nt	-6%	nt	21%[21.5 µM]
Cn1c(=O)c2c(-c3ccccc3)n3c(c2n(C)c1=O)C(c1cc(Cl)ccc1O)Nc1ccccc1-3 (configuration not stated)	nt	nt	nt	18%	nt	?
COc1cc([C@@H]2c3cc4c(cc3[C@@H](O)C3COC(=O)C32)OCO4)cc(OC)c1O (some centres not stated)	nt	nt	nt	-4%	nt	nt
CC(=O)NC(Cc1ccc(N(CCCl)CCCl)cc1)C(=O)NC(C(=O)O)C(C)C (configuration not stated)	8%	-2	-1%	-12%	-5%	-48%
CC(=O)O[C@@H]1CN2CCC1CC2	7%	nt	nt	0%	nt	nt
C=Cc1ccc(Cn2c(C)c(CNCCc3cc(OC)ccc3OC)c(C(=O)O)c2C)cc1	nt	nt	nt	1%	nt	7%[59 µM]
CCN1C(=O)N(CC)C(=O)C2(Cc3ccccc3N3CCN(c4ccccc4)CC32)C1=O (configuration not stated)	71µM*	-2	3%	-13%	-15%	2µM*
Cc1ccccc1OCC(=O)N1CCN(CCc2ccccn2)CC1	nt	nt	nt	-4%	nt	-3%[59 µM]
COc1cc(N2CCOCC2)ccc1C=C1C(=O)NC(=O)NC1=O	56µM*	2	-12%	-13%	-9%	79µM*
COc1cc([C@@H]2c3cc4c(cc3C[C@H]3COC(=O)[C@@H]32)OCO4)cc(OC)c1O	nt	nt	nt	-12%	nt	nt
COC(=O)C1=CO[C@H](C)[C@H]2CN3CC[C@@]4(C(=O)Nc5ccccc54)[C@@H]3C[C@H]12	nt	0	nt	-1%	-6%	nt
C/C(=N\Nc1ccccc1)c1c(O)[nH]c(=O)[nH]c1=O	-9%	-1	1%	2%	1%	nt
c1cncc(C2CCCCN2Cc2ccc3c(c2)OCO3)c1 (configuration not stated)	-1%	-1	1%	-2%	-9%	79µM*
COc1ccc(NC2=NC(C)(C)CS2)cc1	56µM*	1	-1%	8%	21µM*	?
CCCCCCCCCCCCCCC[C@@H](O)[C@@H](N)COP(=O)(O)O	-6%	nt	nt	-4%	nt	nt
CC(C)c1ccc(C(c2c(O)c3ccccc3oc2=O)c2c(O)c3ccccc3oc2=O)cc1	nt	-1	nt	nt	21µM*	nt
Cc1cccc(-n2c(=S)[nH]c3ccccc3c2=O)n1	50µM*	-5	3%	-13%	-14%	?
SMILES	Sfp PPTase inh	CCT modulator	Mm-Cpn inhibitor	VDR inhibitor	PLK1 PBD block	G9a block
O=C1NC(=O)N(c2ccc(Cl)cc2)C(=O)/C1=C\c1ccc(Sc2nc3ccccc3[nH]2)o1	71µM*	-2	-6%	-23%	3.8µM*	3.2µM*
CCN1CCN(c2cc(N3CCCC3)c([N+](=O)[O-])cc2F)CC1	-6%	-2	-1%	-5%	-11%	?
Oc1ccc2c3c1O[C@H]1c4[nH]c5c(c4C[C@@]4(O)[C@@H](C2)N(CC2CC2)CC[C@]314)C[C@@]1(O)[C@H]2Cc3ccc(O)c4c3[C@@]1(CCN2CC1CC1)[C@H]5O4	-15%	nt	nt	-2%	nt	14µM*
C/C(=C\c1csc(C)n1)[C@@H]1C[C@@H]2O[C@]2(C)CCC[C@H](C)[C@H](O)[C@@H](C)C(=O)C(C)(C)[C@@H](O)CC(=O)O1	13%	nt	nt	-4%	nt	7%[12.7 µM]
Cc1cccc(-n2c(C)nc3ccccc3c2=O)n1	16%	0	1%	-5%	-1%	-5%[59 µM]
CC(C)(C)c1ccc(O)c(N=Cc2c(O)ccc3ccccc23)c1	17%	-1	-6%	14%	29%	8.9µM*
CCCCCN1C(=O)c2cc(OC)ccc2[C@@]2(C(=O)OCC)Cc3cc(OC)ccc3[C@@H]12	nt	0	nt	nt	4.7µM*	nt
COc1ccc(N/N=C/c2c(O)n(-c3ccc(C)c(C)c3)c(=O)[nH]c2=O)cc1	-25%	0	0%	?	?	1µM*
COc1cc2c(cc1OC)-c1c(OC)c(OC)c(C=O)c3c1[C@H](C2)N(C)CC3	-8%	nt	nt	8.9µM*	nt	nt
CN(C)c1cccc2c(C#N)ccc(N(C)C)c12	2%	-6	-3%	-3%	?	45µM*
CN(C)c1c([N+](=O)[O-])cc(N2C(=O)C=CC2=O)cc1[N+](=O)[O-]	nt	0	nt	16µM*	3µM*	nt
COc1ccc(CN2C(=O)NC(=O)/C(=C\c3cccc(OC)c3OC)C2=O)cc1	79µM*	-5	-1%	?	30µM*	?
Nc1ccc(N)cc1	-27%	nt	nt	?	nt	13µM*
COc1ccc2c(c1)c(CCN1CCOCC1)c(C)n2C(=O)c1cccc(Cl)c1Cl	?	nt	nt	-16%	nt	?
COc1ccc(C(O)P(=O)(OCC(C)C)c2ccc(N(C)C)cc2)c(OC)c1 (configuration not stated)	3%	-3	-2%	-2%	-9%	?
CCCCn1c(O)c(/C=N/N2CCOCC2)c(=O)[nH]c1=S	4%	2	-1%	-11%	4%	45µM*
C=C(C)[C@H]1O[C@H]2CC[C@@]3(C)[C@@](O)(CC[C@H]4[C@@H]5OC(C)(C)[C@H]6C[C@@H]7C(=C)Cc8c(Cl)cc9[nH]c(c5c9c8[C@@]76O)[C@@]43C)[C@]23O[C@@H]3[C@H]1O	16%	nt	nt	-1%	nt	13%[59 µM]
COc1cc(/C=C/c2nc3ccccc3c(=O)n2-c2ccc(O)cc2)ccc1O	-2%	-1	?	0%	38%	-15%
CCC12CCCN3CCC4(c5ccc(OC)c(O)c5N(C(C)=O)C4CC1)C32 (configuration not stated)	12%	nt	nt	nt	nt	nt
Oc1ccc2c3c1O[C@H]1[C@@H](O)CC[C@@]4(O)C(C2)N(CC2CCC2)CCC314 (some centres not stated)	3%	nt	nt	9%	nt	31%[12.7 µM]
CCOC(=O)/C=C(C)/C=C/CC(C)CCCC(C)C (configuration not stated)	-1%	nt	nt	0%	nt	2%[12.7 µM]
